According to PubChem BioAssay (NCI):
About 83,000 compounds went through this panel and 20% of them were active in at least one assay; those are over-represented in the sample as a whole.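 In brief: 96-well plates, 48 h treatment, single concentration, percent growth endpoint.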 A number with no mark means an inactive call. Activity calls are given as the source filed them. How the source made its calls: active means growth percent below 10; inactive means the rest.

Tested on: MDA-MB-468 breast
Experiment: NCI-60 one-dose screen, 48 h (100 = growth as untreated, 0 = no growth, -100 = all killed)
Conditions: 10 µM unless noted

SMILES | growth
c1ccc2oc(-c3cnc4nonc4n3)cc2c1 | 98.9%
CCN(CC)c1ccc(CNc2ccnc3ccccc23)cc1 | 1.4% (active)
CCOC(=O)CNC(=O)Nc1ccc(Oc2ccc(NC(=O)NCC(=O)OCC)cc2)cc1 | 99.5%
CC(O)CN(CCO)CCN(CCO)CC(C)O (stereo not given) | 94.8%
CC(=O)c1cc(C(=O)N2c3ccccc3Sc3ccccc32)n2ccc3ccccc3c12 | 43.4%
O=C(Nc1ncc([N+](=O)[O-])s1)c1cccc([N+](=O)[O-])c1 | 28.1%
CC(=O)Nc1ccc(C=Nc2ccc3ccccc3c2)cc1 | 107%
Nc1cc(N)c2cccnc2c1O | 48.2%
COc1cc(/C=C2\C(=O)Nc3cc(Cl)ccc32)ccc1OCc1ccc(F)cc1 | 93%
c1coc(-c2c3ccc(=[N+]4CCCCC4)cc-3oc3cc(N4CCCCC4)ccc23)c1 | -88.6% (active)
COC(=O)[C@]12CC[C@@H](C)[C@H](C)[C@@H]1C1=CC[C@@H]3[C@@]4(C)CC(=O)[C@H](OC(=O)c5ccco5)[C@@]5(C)COC(=C45)C[C@@]3(C)[C@]1(C)CC2 | 8.15% (active)
Cc1ccc(C2CC(c3cccc(Nc4ccncc4)c3)=NN2c2cc(Cl)cc(Cl)c2)cc1 (stereo not given) | -30% (active)
COc1cc(C(=O)/C=C/c2cccnc2Nc2ccccc2)cc(OC)c1OC | -93.8% (active)
Cc1c(O)cnc2nn(-c3ccccc3)c(=N)n12 | 108%
Clc1ccc(Nc2ncnc3c2sc2ncccc23)c(Cl)c1 | 22.2%
